Bioassay records: PubChem, National Center for Advancing Translational Sciences (NCATS)
Shown are actives, neighbours in structure and some others; about 1.5% of the full set was active somewhere.
TDP1 inh: inhibitors of human tyrosyl-DNA phosphodiesterase TDP1; recombinant TDP1, AlphaScreen DNA substrate cleavage; hit rate 0.28% among 350,000; Q9NUW8; Potency, µM (titrated, usually from 130 µM), for the others: at the highest dose activity change, negative = inhibition, usual class: inhibitors; also: potency is read from the fitted curve at half-maximal effect; % is scaled to controls: 0 for no effect and ±100 for the full control effect; nearly all actives have a fitted effect of over 40% in size
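E. coli-derived human Tdp1, 1 nM final. Cpd preinc 15 min RT; substrate 15 nM final, 5 min RT; AS bead mix 10 ug/ml final, 10 min RT. Signal loss = tyrosine-FITC cleavage. No-enzyme wells = max signal.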
FEN1 inhibitor: blocks human flap endonuclease 1; P39748; Recombinant FEN1 flap cleavage, fluorescence, 15 min; Potency, µM (doses to about 114 µM), without a hit: at the top dose activity change, negative = inhibition, hits mostly inhibitors; hit rate 0.35% among 390,000; AID 588795; also: potency is read from the fitted curve at half-maximal effect; % is scaled to controls: 0 for no effect and ±100 for the full control effect; nearly all actives have a fitted effect of over 65% in size
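Enzyme 10 nM, 15 min RT preincubation with compound; start with substrate 50 nM final; reads at 0 and 15 min; qHTS titration, four-parameter Hill fit.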
WRN helicase inh: WRN helicase (human) inhibition. WRN helicase unwinding, fluorescent forked duplex, kinetic. hit rate 0.46% among 360,000. Potency, µM (doses to about 114 µM), for inactives: top-dose activity change, negative = inhibition, hits mostly inhibitors. AID 651768; also: potency is read from the fitted curve at half-maximal effect; % is scaled to controls: 0 for no effect and ±100 for the full control effect; nearly all actives have a fitted effect of over 55% in size
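Enzyme (20 nM final) and test compound sit together 15 min at room temperature before substrate addition. Substrate is a single-forked duplex oligonucleotide (100 nM) labelled with fluorophore and quencher, with 2 mM ATP; helicase unwinding raises red fluorescence, read kinetically.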
Tb PFK inh-1: T. brucei PFK enzyme inhibition; T. brucei PFK, ADP-Glo luminescence; Potency, µM (top dose mostly 57.5 µM), inactives show top-dose activity, negative = inhibition, usual class: inhibitors; hit rate 0.17% among 330,000;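 also: potency is read from the fitted curve at half-maximal effect; 0% = uninhibited 1x PFK enzyme wells and -100% = no-enzyme wells; nearly all actives have a fitted effect of over 60% in size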
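ADP-Glo luminescence quantified ADP after 45 min at room temperature, with 1.25 nM T. brucei PFK, 0.1 mM ATP and 0.5 mM fructose-6-phosphate in pH 8.0 TEA buffer. qHTS titrations up to 57 µM; curves classified by quality.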
PI5P4K alpha inh: PI5P4K alpha (human) kinase inhibition; P48426; PI5P4Kalpha enzyme, ADP-Glo luminescence, 60 min; stronger effect = lower value; hit rate 1.2% among 330,000; max response, %; active = max response of -50% or lower; inconclusive = between -30% and -50%; inactive = -30% or higher; also: value at the top dose of about 77 µM; % is scaled to controls: 0 for no effect and ±100 for the full control effect
Target sequence (P48426 whole entry, looked up): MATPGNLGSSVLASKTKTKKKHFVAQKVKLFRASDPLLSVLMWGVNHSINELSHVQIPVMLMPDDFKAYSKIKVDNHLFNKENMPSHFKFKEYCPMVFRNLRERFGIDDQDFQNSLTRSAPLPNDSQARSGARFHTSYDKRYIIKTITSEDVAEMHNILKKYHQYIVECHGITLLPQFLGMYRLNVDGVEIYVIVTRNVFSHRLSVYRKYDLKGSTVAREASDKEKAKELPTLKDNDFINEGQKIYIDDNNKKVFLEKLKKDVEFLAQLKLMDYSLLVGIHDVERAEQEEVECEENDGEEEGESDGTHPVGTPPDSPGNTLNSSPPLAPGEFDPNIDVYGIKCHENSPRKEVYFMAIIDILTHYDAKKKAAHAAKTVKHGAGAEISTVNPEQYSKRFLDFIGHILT
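PI5P4Kalpha ADP-Glo assay; 5 microM ATP final; 60 min RT reaction; HEPES pH 7.4/EGTA/CHAPS, 5% DMSO; controls lacking substrate or enzyme; luminescent end-point.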
PGK inhibitor: T. brucei PGK inhibition | hit rate 0.043% among 380,000 | P07378 | PGK/GAPDH coupled, Kinase-Glo luminescence, 60 min | Potency, µM (top dose mostly 57.5 µM), without a hit: top-dose activity change, negative = inhibition, hits mostly inhibitors | AID 602233; also: potency is read from the fitted curve at half-maximal effect; % is scaled to controls: 0 for no effect and ±100 for the full control effect; nearly all actives have a fitted effect of over 60% in size
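Recombinant glycosomal PGK reaction used 1,3-bisphosphoglycerate generated in-well by GAPDH (100nM final) in 100mM TEA pH 7.6, 5mM MgCl2, 0.01% Tween-20. After 60 minutes at room temperature, ATP was read by Kinase-Glo Plus luminescence end-point.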
Tb PFK KinaseGlo: inhibits T. brucei PFK measured by ATP depletion | hit rate 47% among 1,100 | Potency, µM (series often up to 57.5 µM), inactives show at the top dose inhibition | shares compounds with Tb PFK inh-1 | Tb PFK enzyme, ATP depletion, Kinase-Glo Plus luminescence; calls by dose curve; also: potency is read from the fitted curve at half-maximal effect; nearly all actives have a fitted effect of over 60% in size
Tb PFK inh-2: validation of T. brucei phosphofructokinase inhibitors. Potency, µM (top dose mostly 57.5 µM), without a hit: at the highest dose activity change, negative = inhibition, most hits filed as inhibitors. hit rate 41% among 1,100. purified T. brucei PFK, ADP-Glo luminescence, 45 min. shares compounds with Tb PFK inh-1;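 also: potency is read from the fitted curve at half-maximal effect; plate controls were full PFK enzyme control for no effect and no enzyme control for full effect; nearly all actives have a fitted effect of over 60% in size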
Active calls of the source: *; i = inactive; ? = inconclusive; . = no result given; [ ] = another dose, or the depositor's remark. Unless noted, calls follow the shape of the dose curve; as a rule, active = well fitted curve in the direction sought with a large enough effect; inconclusive = small, poorly fitted or top-dose-only effect, or another doubt; inactive = no such curve, though single readings can be large; an effect the other way counts as inactive or inconclusive.

SMILES	TDP1 inh	FEN1 inhibitor	WRN helicase inh	Tb PFK inh-1	PI5P4K alpha inh	PGK inhibitor	Tb PFK KinaseGlo	Tb PFK inh-2
CCCCCCCCCCCCC/C=C/[C@@H](O)[C@@H](N)COP(=O)([O-])OCC[N+](C)(C)C	-2%	.	.	.	.	.	.	.
CN1C(=O)N(C)C(=O)C2(Cc3cc(N)ccc3N3CCN(c4ccccc4F)CC32)C1=O (centres undefined)	-6%	.	.	?	.	.	.	.
NC1=N[C@H](O)[C@H]2C3O[C@]4(O)O[C@H](C(O)[C@@]2(N1)[C@@H]4O)C3(O)CO (some centres undefined)	17%	.	.	.	.	.	.	.
CC(c1ccccc1)n1cncc1C(=O)O (centres undefined)	22µM*	-2%	1%	3%	-8	-2%	.	.
CCOP(=S)(OCC)SCSC(C)(C)C	7%	.	.	.	.	.	.	.
COc1ccc(-c2nc3ccccc3c(=O)n2-c2ccc(OC)cc2)cc1	4%	11%	-7%	-5%	0	-6%	.	.
O=C(CN1C(=O)c2ccccc2C1=O)NCCc1c[nH]c2ccc(Cl)cc12	2%	7%	6%	?	5	-10%	21µM*	30µM*
Clc1cccc(Cl)c1	12%	.	.	.	.	.	.	.
CCSS(=O)(=O)c1cccc2cccnc12	8%	-32%	32µM*	21µM*	-84*	6%	8.5µM*	19µM*
C=C(C)C(=O)OCC1CO1 (centres undefined)	15%	.	.	.	.	.	.	.
CCc1nnc(NS(=O)(=O)c2ccc(NC(=S)NC(=O)/C=C/c3ccc(OC)cc3)cc2)s1	1%	50µM*	?	?	-10	?	?	?
CCOC(=O)CCCc1cc[c]([Sb](=[O])([OH])[OH])cc1	0.25µM*	3.5µM*	.	.	.	.	.	.
Cc1nc2ccccc2n1CC(=O)c1ccc(O)c(O)c1	.	13%	?	30µM*	2	-10%	?	?
N#Cc1cc2c(nc1SCC(=O)Nc1cccc(F)c1)C1CCN2CC1	1%	-10%	.	.	.	2%	.	.
Cc1[nH]cnc1CCN	15%	.	.	.	.	.	.	.
CCNc1cc(N2CCN(C)CC2)ccc1[N+](=O)[O-]	-3%	-3%	7%[57.1 µM]	-2%	-6	i	.	.
COc1ccc(OC)c(S(=O)(=O)N(C(C)=O)c2ccc3oc(=O)sc3c2)c1	6%	7%	0%	?	0	0%	-21%	?
CC(=O)O[C@H]1[C@H]2[C@@H](OC(=O)Cc3ccccc3)[C@@H](C)C[C@]2(OC(C)=O)C(=O)/C(C)=C/[C@@H]2[C@H](CC[C@@]13CO3)C2(C)C	7%	.	.	.	.	.	.	.
C/C=C1/CN2CC[C@]34C(=C(C=O)[C@@H]1C[C@H]23)Nc1c(O)cccc14	11%	.	.	.	.	.	.	.
O=C(N=Nc1c(O)[nH]c(=O)[nH]c1=O)C1COc2cc3ccccc3cc2O1 (centres undefined)	7%	-3%	0%[57.1 µM]	18%	-12	-6%	.	.
CCN(CC)CCOC(=O)c1ccc(N=Cc2c(O)[nH]c(=O)[nH]c2=O)cc1	2%	3%	2%	-3%	-28	-6%	.	.
CCNC(=O)C1CCCc2c1[nH]c1ccc(Cl)cc21 (centres undefined)	-1%	-3%	-2%	?	2	0%	12µM*	21µM*
CC[C@]12C=CCN3CC[C@@]4(c5ccc(OC)cc5N(C)[C@H]4[C@@](O)(C(=O)OC)[C@@H]1OC(C)=O)C32 (some centres undefined)	11%	.	.	.	.	.	.	.
ClCC(Cl)Cl	2%	.	.	.	.	.	.	.
CCOC(=O)c1sc(=S)n(C)c1NC(=O)c1ccccc1	-5%	1%	?	?	?	0%	21µM*	?
SMILES	TDP1 inh	FEN1 inhibitor	WRN helicase inh	Tb PFK inh-1	PI5P4K alpha inh	PGK inhibitor	Tb PFK KinaseGlo	Tb PFK inh-2
COC(=O)/C(C#N)=C(/Nc1ccc(F)c(Cl)c1)C(F)(F)F	.	6%	-14%	27µM*	-5	-4%	12µM*	27µM*
Cc1ncc([N+](=O)[O-])n1CC(=O)Nc1ccc(F)c(F)c1	.	2%	20%	?	3	i	?	?
C=CCNC(=S)NNC(=O)c1cccn(Cc2ccc(Cl)c(Cl)c2)c1=O	-2%	-6%	2%	8.5µM*	.	-1%	8.5µM*	11µM*
CN1CCN(S(=O)(=O)c2ccc(Cl)nc2)CC1	3%	-6%	4%	4%	7	-3%	.	.
CC(C)(C#N)O[C@H]1OC(CO)C(O)C(O)C1O (some centres undefined)	13%[56.1 µM]	.	.	.	.	.	.	.
CC(=O)OCC(N)C(=O)c1ccccc1 (centres undefined)	1%	.	.	.	.	.	.	.
C[C@]12[C@H](O)CC3C(CC[C@@H]4C[C@@H](O)CC[C@]34C)[C@@]1(O)CC[C@@H]2C1=CC(=O)OC1 (some centres undefined)	12%[56.1 µM]	.	.	.	.	.	.	.
COc1cc([N+](=O)[O-])c2ncccc2c1[N+](=O)[O-]	.	.	-7%	.	-1	.	.	.
